Out of some 3,600 compounds screened, about 900 (25%) were called active. How the calls were made is not given here. The list is a sample of the results. Entries with a potency or affinity are not part of this list.
What follows are compounds tested against Protein Tat (Human immunodeficiency virus type 1 group M subtype B (isolate HXB2)) (UniProt P04608) (assay: HIV-1 Tat–TAR interaction blockers – biochemical, fluorescence polarization, FAM-labeled TAR RNA, counter-screen for Vif-APOBEC3G degradation inhibitor project, dose response (AID 1117361)). Conditions: Tat-TAR RNA binding; series mostly up to 100 µM.
`O=C(Nc1nncs1)c1c(F)c(F)c(F)c(F)c1F` was tested, and the outcome was “inactive”. `O=C(CN(C1CCCCC1)S(=O)(=O)c1ccccc1)N1CCCC1` was tested, and the outcome was “inactive”. For `Cc1nc2ccccn2c1/C(O)=C1\C(=O)C(=O)N(CCCn2ccnc2)C1c1ccncc1` (configuration not stated), the outcome was “inactive”. For `CCN(CC)CCCN1CC(O)=C(c2nc3ccccc3s2)C1=N`, the outcome was “inactive”. In the case of `Cc1cc(Nc2ccc(C)c(C)c2)n2nc(C)nc2n1`, the outcome is reported as “inactive”. With `Cc1cc(C(=O)N2CCOCC2)n(-c2ccccc2)n1` the outcome was “inactive”. For `O=S(=O)(Nc1ccc(N2CCOCC2)cc1)c1ccccc1`, the outcome was “inactive”. `Cc1nn(-c2c(Cl)cc(Cl)cc2Cl)c(=O)c2ccccc12` was tested, and the outcome was “inactive”. With `CC(Sc1nnnn1-c1ccccc1)C(=O)Nc1ccc(Cl)cn1` (configuration not stated) the outcome was “inactive”. For `O=C(CN1C(=O)C2CC=CCC2C1=O)OCCN1C(=O)c2ccccc2C1=O` (configuration not stated), the outcome was “inactive [at 50 µM]”. With `Cc1ccc(CCNC(=O)C2CCC(=O)N2C2CCCC2)cc1` (configuration not stated) the outcome was “inactive”. In the case of `Cc1c(NS(=O)(=O)c2cccc(C(=O)NCc3ccncc3)c2)c(=O)n(-c2ccccc2)n1C`, the outcome is reported as “inactive”. For `O=S(=O)(NCc1ccccc1Cl)c1cnc[nH]1`, the outcome was “inactive”. In the case of `CNC(=S)N(Cc1ccc(OC)cc1)C1CC(=O)N(c2ccc(Cl)cc2)C1=O` (configuration not stated), the outcome is reported as “inactive”. With `CCCC(=O)NNC(=O)Nc1ccccc1` the outcome was “inactive”. For `CCN1CCN(Cc2ccc(NC(=O)Nc3ccccc3)cc2)CC1`, the outcome was “inactive”. For `COc1ccc2cc(C(=O)Nc3ccc(O)cc3)sc(=O)c2c1OC`, the outcome was “inactive”. In the case of `O=C(NCC1CCCO1)c1c(O)c2c([nH]c1=O)CCCC2` (configuration not stated), the outcome is reported as “inactive”. For `CC[n+]1c(/C=C2\C=C(C)CC(C)(C)C2)sc2ccccc21`, the outcome was “inactive”. In the case of `CCC(C)NC(=O)CSc1ccc(S(=O)(=O)N2CCN(Cc3ccccc3)CC2)cn1` (configuration not stated), the outcome is reported as “inactive”. `Cc1csc(NC(=O)CCSCCc2ccccn2)n1` was tested, and the outcome was “inactive”. `CCOc1ccc(NC(=S)/C(=C(\[O-])c2ccc(C)c([N+](=O)[O-])c2)[n+]2ccccc2)cc1` was tested, and the outcome was “inactive”. For `C=C(C)COc1ccc2c(C)c(C)c(=O)oc2c1OCC(=C)C`, the outcome was “inactive”. `COc1ccc(NC(=O)CN(C)S(=O)(=O)c2ccc3c(c2)CCC(=O)N3)c(OC)c1` was tested, and the outcome was “inactive”. `Cn1c(SCC(=O)N2CCCC2)nc2ccccc2c1=O` was tested, and the outcome was “inactive”. For `CCC(Sc1nc2c(c(=O)n1CC)SC(C)C2)C(=O)OC` (configuration not stated), the outcome was “inactive”. With `Cc1noc(NS(=O)(=O)c2ccc(NC(=O)CSc3nnc(-c4ccccc4)n3C3CCCCC3)cc2)c1C` the outcome was “inactive”. For `CC(=O)NCCn1c(SCC(=O)Nc2ccc(C)cc2)nc2ccccc2c1=O`, the outcome was “inactive”. With `Cc1nc(NCc2ccccc2)c2cc[nH]c2n1` the outcome was “inactive”. In the case of `Cc1cc(C)n(CC(O)CN2c3ccccc3Sc3ccccc32)n1` (configuration not stated), the outcome is reported as “inactive”. For `CC1CCCCN1Cc1ccc(N(C)C)cc1` (configuration not stated), the outcome was “inactive”. With `O=C(NN=C1CCCC1)C(=O)Nc1cccc(C(F)(F)F)c1` the outcome was “inactive”. For `O=C(Nc1ccccc1)c1ccc2nc(-c3ccco3)c(-c3ccco3)nc2c1`, the outcome was “inactive”. For `Cc1ccc(C(=O)Nc2cccnc2)cc1NC(=O)c1ccco1`, the outcome was “inactive”. `O=C(Nc1cccc(C(F)(F)F)c1)c1cccnc1NCCc1ccccc1` was tested, and the outcome was “inactive”. With `COC(=O)C1=C(C)Nc2ncnn2C1c1ccc(OC(=O)c2ccccc2)cc1` (configuration not stated) the outcome was “inactive”. For `CC(=O)c1ccccc1NC(=O)COC(=O)CN1C(=O)C2CCCCC2C1=O` (configuration not stated), the outcome was “inactive”. `COCCn1c(-c2ccc(OC)cc2)nc2ccccc21` was tested, and the outcome was “inactive”. In the case of `N#Cc1cn(CCOc2ccccc2F)c2ccccc12`, the outcome is reported as “inactive”. In the case of `Cc1ccc(C(=O)N2c3ccc(F)cc3CCC2C)o1` (configuration not stated), the outcome is reported as “inactive”. With `CC(Cc1c[nH]c2ccccc12)C(=O)NCc1ccco1` (configuration not stated) the outcome was “inactive”. For `COC(=O)COc1ccc(S(=O)(=O)NCc2ccco2)cc1Cl`, the outcome was “inactive”. In the case of `CN(C)CCNc1oc(COc2ccc(Cl)cc2)nc1C#N`, the outcome is reported as “inactive”. For `O=C(NNC(=O)c1cc(OCC(F)(F)F)ccc1OCC(F)(F)F)c1cccc(C(F)(F)F)c1`, the outcome was “inactive”. For `Cc1cc(-n2c(C)cc(C(=O)COC(=O)CN=C3NS(=O)(=O)c4ccccc43)c2C)no1`, the outcome was “inactive”. `COC(=O)C1(C(=O)OC)NOC2C(=O)N(c3ccccc3)C(=O)C21` (configuration not stated) was tested, and the outcome was “inactive”. For `O=C1CCCC2=C1C(c1ccsc1)CC(=O)N2c1ccccc1` (configuration not stated), the outcome was “inactive”. For `COc1ccc(OCCOC(=O)c2cc(S(=O)(=O)N3CCOCC3)c(Cl)cc2Cl)cc1`, the outcome was “inactive”. In the case of `O=C(c1cccc(S(=O)(=O)N2CCCC2)c1)N1CCOCC1`, the outcome is reported as “inactive”. In the case of `COc1ccc(CN2CCSCC2)cc1C`, the outcome is reported as “inactive”. For `CCC(=O)OCCNc1cc(Sc2nc3ccccc3[nH]2)c2nonc2c1[N+](=O)[O-]`, the outcome was “inactive”. For `O=[N+]([O-])c1c(Nc2ccccc2O)cc(Cl)c2nonc12`, the outcome was “inactive”. For `CN(CCO)c1cc(Sc2nc3ccccc3s2)c2nonc2c1[N+](=O)[O-]`, the outcome was “inactive”. With `O=C(O)c1cc(Nc2cc(Cl)c3nonc3c2[N+](=O)[O-])ccc1O` the outcome was “inactive”. With `C=CCSc1nnc(-c2ccc(Cl)cc2Cl)o1` the outcome was “inactive”. In the case of `O=C1N=NC2=C1c1c3ccccc3c(O)n1CC2`, the outcome is reported as “inactive”. With `N#CC1=C(Nc2ccccc2)SC=C(c2ccc(Br)cc2)N=C1N1CCOCC1` the outcome was “inactive”. With `Cc1onc(-c2ccccc2Cl)c1C(=O)N1CCN(c2cccc(Cl)c2)CC1` the outcome was “inactive”. `COc1ccc(CC(=O)OCn2nnc3ccccc3c2=O)cc1` was tested, and the outcome was “inactive”. For `CC(NC(=O)CN(C)Cc1nc2ccccc2c(=O)[nH]1)c1ccccc1` (configuration not stated), the outcome was “inactive”. For `Cc1ccc(CNC(=O)C2CCCN(S(=O)(=O)c3cnc[nH]3)C2)cc1` (configuration not stated), the outcome was “inactive”. With `COCCn1c(SCC(=O)N2CCC(C)CC2)nc2ccccc2c1=O` the outcome was “inactive”. In the case of `COc1ccc(/C=N/NC(=O)CNc2n[nH]c(=O)[nH]c2=O)cc1OC`, the outcome is reported as “inactive”. With `O=C(Nc1nc2n(n1)C(c1ccccc1)CC(c1ccc(Cl)cc1)N2)c1ccco1` (configuration not stated) the outcome was “inactive”. With `COc1cccc(-c2nc3cc(C)ccc3o2)c1` the outcome was “inactive”. For `Cc1nc2nc(-c3ccccc3)cn2nc1C`, the outcome was “inactive”. In the case of `CON(c1nc(N(C)C)nc(N(C)C)n1)S(=O)(=O)c1ccccc1Cl`, the outcome is reported as “inactive”. With `O=C(Cn1nc(-c2ccc(Cl)cc2)ccc1=O)NCc1ccc2c(c1)OCO2` the outcome was “inactive”. `O=S(=O)(c1ccc(Cl)s1)N1CCN(Cc2ccccc2)CC1` was tested, and the outcome was “inactive”. For `CC1CCN(Cc2cnc(Cl)s2)CC1`, the outcome was “inactive”. `CCn1c(SCC(=O)OC)nc2sc3c(c2c1=O)CCC3` was tested, and the outcome was “inactive”. With `CCCCSc1nc2sc3c(c2c(=O)[nH]1)CCC3` the outcome was “inactive”. In the case of `Cc1nn(C)cc1CNC(=O)C1C2CCC(C2)C1C(=O)O` (configuration not stated), the outcome is reported as “inactive”. `CCN1C(=O)CS/C1=C(\C#N)S(=O)(=O)c1ccccc1` was tested, and the outcome was “inactive”. For `Clc1ccc(CSCCc2ccncc2)cc1`, the outcome was “inactive”. `COC1=C(Br)C(=O)c2nc(C)ccc2C1=O` was tested, and the outcome was “inactive”. In the case of `COC1=C(N)C(=O)c2nc(C)ccc2C1=O`, the outcome is reported as “inactive”. In the case of `CCOC(=O)C1(Cc2ccc(OC)cc2)CCN(C(=O)Cc2cccnc2)CC1`, the outcome is reported as “inactive”. For `COC(=O)C(Cc1c[nH]c2ccccc12)NC(=O)C(C)C` (configuration not stated), the outcome was “inactive”. For `Cc1ccc(CNC(=O)CCC2CCCN(Cc3cc4ccccc4o3)C2)o1` (configuration not stated), the outcome was “inactive”. `Cc1ccc(CCNC(=O)C2CCCN(S(=O)(=O)c3c(C)noc3/C=C/N(C)C)C2)cc1` (configuration not stated) was tested, and the outcome was “inactive”. With `Cc1ccc(S(=O)(=O)c2c(N)n(NC(=O)C3CC3)c3nc4ccccc4nc23)cc1` the outcome was “inactive”. For `Cc1ccc(C)c(CN2C(=O)C(C)Oc3ccc(C)cc32)c1` (configuration not stated), the outcome was “inactive”. With `CC1(C)Cc2c(c(=S)nc(-c3ccccc3)n2CCCN2CCOCC2)CO1` the outcome was “inactive”. For `C=CCN=c1scc(C)n1/N=C/c1ccc(O)c(O)c1`, the outcome was “inactive”. `COc1ccc(Cl)cc1N(CC(=O)Nc1ccc2c(c1)OCO2)S(C)(=O)=O` was tested, and the outcome was “inactive”. For `COC(=O)c1cccc(NC(=O)NC2CCCN2S(=O)(=O)c2ccc(Cl)cc2)c1` (configuration not stated), the outcome was “inactive”. In the case of `CS(=O)(=O)N(C(=O)NC(=O)NC1CCS(=O)(=O)C1)C1CCCCC1` (configuration not stated), the outcome is reported as “inactive”. `COc1ccc(C2CC(=O)Nc3cc(C)c(C)cc32)c(OC)c1OC` (configuration not stated) was tested, and the outcome was “inactive”. For `CC(C(=O)N1CCOCC1)(c1ccccc1)c1ccccc1`, the outcome was “inactive”. `CC(=O)c1ccc(Nc2nc(=O)c3cccnc3s2)cc1` was tested, and the outcome was “inactive”. For `CN(C)c1ccc(C=c2c3cc([N+](=O)[O-])ccc3n3c2cc(-c2ccccc2)[n+]3C)cc1`, the outcome was “inactive”. For `NNC(=S)Nc1ccc(Cl)cc1`, the outcome was “inactive”. With `CC(=O)c1ccc(N2CCN(C(=O)c3ccc4c(c3)OCO4)CC2)cc1` the outcome was “inactive”. In the case of `O=C(NCCS(=O)CCNC(=O)C(F)(F)F)C(F)(F)F`, the outcome is reported as “inactive”. With `Cc1onc(-c2ccccc2)c1C(=O)NCC1COc2ccccc2O1` (configuration not stated) the outcome was “inactive”. In the case of `CC(=O)Cc1nsc(Nc2ccc3c(c2)OCCO3)n1`, the outcome is reported as “inactive”. `O=C(NN(C(=O)c1ccccc1)c1ccccc1)c1ccccc1` was tested, and the outcome was “inactive”. In the case of `CC(NC(=O)C1C(=O)N(CCO)C2(C)CC1c1ccccc1O2)c1ccccc1` (configuration not stated), the outcome is reported as “inactive”. For `CN1OC[C@@H]2CN(C(=O)C(C)(C)C)[C@H](c3cccc(Oc4ccccc4)c3)C[C@@H]21`, the outcome was “inactive”. `O=C(c1cc(COc2cccc3cccnc23)on1)N1CCC[C@H]1CO` was tested, and the outcome was “inactive”. With `C=CCc1cc(Cl)ccc1OC(=O)Nc1cccc(Cl)c1` the outcome was “inactive”. For `COc1ccc2[nH]c3c(N4CCC(O)(c5cccc(C(F)(F)F)c5)CC4)ncnc3c2c1`, the outcome was “inactive”. With `Clc1ccc(CSc2snnc2-c2ccccc2)c(Cl)c1` the outcome was “inactive”. For `Cc1ccc(CSc2nnc(-c3ccco3)o2)cc1`, the outcome was “inactive”. For `CCCCN(CCCC)CCCN1CC(=O)N2[C@@H](Cc3c([nH]c4ccccc34)C2(C)C)C1=O`, the outcome was “inactive”. With `CC(C)Cn1c(=O)[nH]c2ccccc21` the outcome was “inactive”. For `COc1ccc(CCN=C(N)NS(=O)(=O)c2ccc(C)cc2)cc1`, the outcome was “inactive”. With `O=C(NCc1ccco1)c1sc2cccc(F)c2c1Cl` the outcome was “inactive”. For `CCN(CC)C(=O)Cn1cnc2sc(C(=O)Nc3cc(OC)c(OC)c(OC)c3)c(C)c2c1=O`, the outcome was “inactive”. `Cc1cc(NC(=O)CSc2nnc(-c3ccncc3)n2N)ccc1Br` was tested, and the outcome was “inactive”. For `CCc1ccc(NC(=O)CCNS(=O)(=O)c2cccc3nonc23)cc1`, the outcome was “inactive”.

— PubChem BioAssay AID1117361 (Southern Research Institute, 2015)
